# Source: PubChem
# Most compounds without a hit are left out; they make up all but 1.2% or so of the library.
# KCNH2 3.1 inh: blocks the human KCNH2 3.1 channel isoform | U2OS KCNH2 3.1, thallium flux FluxOr; active compounds read low | activity change, % (tested at about 1.8 µM) | 0.95% of 340,000 active | AID 720553;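 active = maximum activity change below -70%; inconclusive = maximum activity change from -70% to -50%; inactive = maximum activity change above -50%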;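 note: thallium influx rate constant from kinetic fluorescence after stimulation buffer; % is set by controls: 0 for no effect and ±100 for the full control effect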
#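 FluxOr-based Tl+ influx in U2OS cells transduced with KCNH2 3.1 virus; rate constants normalized to DMSO controls.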
# TRPV1 agonist: agonists of human vanilloid receptor 1 (TRPV1). Q8NER1. TRPV1-expressing cells, Fluo-8 calcium influx, agonist mode. activation, % at 8.33 µM. 0.19% of 320,000 active; in the data active = activation above about 80%; inconclusive = between about 30% and that limit; note: 0% is about no effect
#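 Fluo-8 calcium influx in TRPV1-expressing cells, kinetic read (ex 480/em 520 nm). Compound added and read 3 min for agonist activity, followed by capsaicin at EC20 final and 2 min further read for enhancement.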
# KCNH2 WT inh: inhibitors of human wildtype KCNH2 potassium channel; Q12809; U2OS, BacMam KCNH2, thallium flux FluxOr; active compounds read low; activity change, % at 1.84 µM; 0.37% of 340,000 active; AID 720551;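 active = maximum activity change below -70%; inconclusive = maximum activity change between -70% and -50%; inactive = maximum activity change above -50%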; note: % is set by controls: 0 for no effect and ±100 for the full control effect
#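 U2OS cells transduced with wild-type KCNH2 virus are loaded with FluxOr dye for 45 min, and thallium flux is measured in kinetic reads before and after stimulation buffer. Rate constants are normalized to DMSO controls.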
# TRPV1 potentiator: potentiators of human vanilloid receptor 1 (TRPV1); potentiation, % at 8.33 µM; 0.02% of 320,000 active; TRPV1-expressing cells, Fluo-8 calcium influx, capsaicin EC20 potentiation; AID 540277; in the data active = potentiation above about 80%; inconclusive = between about 30% and that limit; note: 0% is about no effect
#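 Cells expressing TRPV1 were dye-loaded with Fluo-8 and read kinetically: 10 s baseline, 3 min after compound (agonist portion), then 2 min after EC20 capsaicin (allosteric enhancer portion). Calcium-bound dye fluorescence at 480/520 nm.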
# Active calls of the source: *; i = inactive; ? = inconclusive; nt = not tested or not shown.
SMILES,KCNH2 3.1 inh,TRPV1 agonist,KCNH2 WT inh,TRPV1 potentiator
COc1ccc(NC(=O)CN(C)C(=O)c2cccc(S(=O)(=O)N3CCN(c4ccc(F)cc4)CC3)c2)cc1,8,nt,6,nt
O=C(/C=C/c1ccco1)c1ccc(NC(=O)C23CC4CC(CC(C4)C2)C3)cc1,-5,-3,8,-5
O=c1cc(SCc2ccccc2)nc[nH]1,15,nt,10,nt
CC(C)[C@H](NC(=O)c1c(F)cccc1F)C(=O)OCC(=O)NNC(=O)c1ccccc1,-1,nt,?,nt
Cc1ccc(C(=O)O/N=C\c2ccc(N3CCCCC3)c([N+](=O)[O-])c2)cc1,-77*,7,-14,-11
Cc1c(NC2=NC3(CCCCC3)Cc3ccccc32)c(=O)n(C)n1-c1ccccc1,-194*,-1,-172*,5
OC(CNCCc1ccc(C(F)(F)F)cc1)COC(c1ccccc1)c1ccccc1 (stereo unspecified),-74*,16,nt,-23
O=C(O)c1cc(-c2ccc(Cl)cc2)n(-c2ccccc2)n1,9,4,i,8
O=C(NCCN1CCN(c2cccc(Cl)c2)CC1)Nc1ccccc1,2,?,31,-13
COc1cccc(COC(=O)c2nn(-c3ccccc3)nc2N)c1,nt,9,-184*,-3
CCOC(=O)/C(=C/C=C1\Sc2ccccc2N1CC)C(C)=O,nt,?,3,-1
O=S(=O)(c1ccc(Cl)cc1)N1CCC(n2cnc3cc(C(F)(F)F)ccc32)CC1,-83*,nt,-41,nt
COc1ccc(CNCc2ccc3ccccc3c2)c(OC)c1,-98*,9,7,-2
COc1ccc([N+](=O)[O-])cc1NC(=O)C(C)N(C)Cc1cccc(OC)c1OC (stereo unspecified),0,?,-5,-16
CC(C)(C)NC(=O)NC(=O)CN1CCCc2ccccc21,-88*,4,5,-3
C[C@@H]1CNC(=O)c2c(C(=O)Nc3cccc(Cl)c3)ncn21,0,nt,4,nt
Cc1noc(C)c1CSc1nc2sc3c(c2c(=O)n1C)CCCC3,-102*,11,8,-6
N#Cc1ccc(-c2csc(NC(=O)c3ccc(S(=O)(=O)N4CCc5ccccc5C4)cc3)n2)cc1,6,-3,-1,-7
CC(C)C[C@H]1CNC(=S)N1CC1CCCN1C[C@H](CC(C)C)N1C[C@H](CC(C)C)N(CCc2ccccc2)C1=S (stereo partly specified),2,nt,-7,nt
CCOC(=O)C1(CCOc2ccccc2)CCN(Cc2ccc(OCCO)cc2)CC1,-110*,6,-77*,-8
COc1ccc(Cn2nnnc2C(c2cccs2)N2CCN(c3ccc([N+](=O)[O-])cc3)CC2)cc1 (stereo unspecified),-99*,2,?,-3
Cc1cc(O)c(C=Nc2ccc(Cl)cn2)c(=O)o1,-15,-1,34,7
COc1ccc(CN2CCN(Cc3ccc(C(F)(F)F)cc3)CC2)c(OC)c1,-101*,7,-41,5
Cc1ccc(Nc2n[nH]c(=S)s2)cc1,-5,nt,3,nt
Nc1nnc(SCC(=O)Nc2ccc(N3CCOCC3)cc2)s1,0,1,-15,16
SMILES,KCNH2 3.1 inh,TRPV1 agonist,KCNH2 WT inh,TRPV1 potentiator
CCc1nnc(NC(=O)Cc2c[nH]c3ccccc23)s1,-144*,1,36,-4
COC(=O)c1cc(NC(=O)c2cc(C)oc2C)cc(C(=O)OC)c1,-14,0,-193*,2
O=C(c1ccc(Cl)cc1)C1CCCN(Cc2cnn(-c3ccccc3)c2)C1 (stereo unspecified),-88*,12,-78*,5
Cc1cc(Br)ccc1NC(=O)c1sc2ncnc(N3CCN(c4ccccn4)CC3)c2c1C,-110*,5,-106*,5
CCCCCCCC(=O)N/N=C/c1ccc(Br)cc1,-82*,?,9,-6
O=C(c1cc2ccccc2oc1=O)N1CCN(c2ccc(N3CCOCC3)nn2)CC1,-88*,1,-10,-5
COc1ccc(/C=C/C(=O)Nc2cccnc2Cl)cc1,20,85*,20,-22
C=CCN(c1ccc(C(=O)Nc2ccc3c(c2)n(C)c(=O)n3C)cc1)S(C)(=O)=O,4,1,-284*,2
Cc1cccc(/C=N/n2c(-c3ccncc3)n[nH]c2=S)c1,-70*,2,-3,?
CN(C)C(=O)c1cccc(COc2ccc(N3C(N)=NC(N)=NC3(C)C)cc2Cl)c1,7,nt,-3,nt
Cc1nc(SCC(=O)N2CCCCCC2)[nH]c(=O)c1C,3,0,1,8
O=C(CCCCCN1C(=O)c2ccccc2C1=O)Nc1ccc(F)cc1,-1,19,-4,-18
CC(C)N(C(=O)Cn1c(SCC(=O)NCc2ccc3c(c2)OCO3)nc2ccccc21)C(C)C,1,5,-122*,6
Nc1nc(CN2CCCCCC2)nc(Nc2ccc(F)cc2)n1,-73*,-3,28,30
O=C(NCCCN1CCc2ccccc2C1)Nc1ccc(Br)cc1,-80*,?,4,-11
COc1ccccc1CN1CCCC(C(=O)N(C)Cc2ccccc2)C1 (stereo unspecified),16,nt,1,nt
C=CCn1c(SC(C)C(=O)Nc2ccc(F)c(F)c2F)nnc1C1CC1 (stereo unspecified),-128*,2,-8,6
Cc1cc2c(c(C)c1Br)C(c1ccc3c(c1)OCO3)CC(=O)O2 (stereo unspecified),-11,nt,7,nt
CC1(C)CC(NCCN2CCN(C3=CC(=C(C#N)C#N)CC(C)(C)C3)CC2)=CC(=C(C#N)C#N)C1,-18,9,0,7
COc1ccc([C@H]2N[C@]3(CCCN(Cc4ccc(Cl)cc4)C3=O)[C@H]3C(=O)N(Cc4ccccc4)C(=O)[C@@H]23)cc1,-11,nt,5,nt
COc1ccc(CN2CCN(c3ncnc4scc(-c5ccc(F)cc5)c34)CC2)cc1,-97*,-4,?,-1
COc1ccc(CCNC(=O)CC2(CC3=NS(=O)(=O)c4ccccc4N3)CCCC2)cc1OC,14,2,-3,6
COc1ccc(S(=O)(=O)N2CCCCC2)cc1NC(=O)CCNC(=O)c1ccco1,22,3,12,-12
COc1cc(C#N)ccc1OCC(=O)Nc1cccc(S(=O)(=O)N(C)c2ccccc2)c1,-8,nt,1,nt
COc1ccc(Br)cc1C(=O)Nc1ccccc1N1CCN(C(=O)c2ccccc2)CC1,17,1,-85*,14
O=C(CC1CC2CCC1C2)N1CCN(S(=O)(=O)c2ccc(F)cc2)CC1 (stereo unspecified),13,nt,-81*,nt
C[C@@]12C(=O)Nc3ccc(Br)cc3C(=O)N1[C@H]1c3cc(Cl)ccc3OC[C@@H]1[C@@H]2c1ccccc1,-74*,5,-3,-41
O=C(NCCN1CCN(c2ccc([N+](=O)[O-])cc2)CC1)NCc1ccccc1,-73*,11,-10,-15
CC(=O)Nc1ccc(N2C(=O)c3ccc(S(=O)(=O)c4ccc(C(=O)O)cc4)cc3C2=O)cc1,22,0,-168*,20
